The panel holds about 83,000 compounds, 20% with a hit somewhere; the sample as a whole holds those more often.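 Assay: single dose, 48 h. Readout: percent growth (0 = no net growth; negative = cell death). Active: <10.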 Values without a mark were called inactive. Activity calls are given as the source filed them.

Some test systems named below: NCI-H23 lung; NCI-H322M lung; HOP-62 NSCLC; NCI-H460 lung; HOP-92 NSCLC; NCI-H522 lung; A549/ATCC NSCLC; 786-0 renal; COLO 205 colon; DU-145 prostate.
What all share (test): NCI-60 one-dose screen, 48 h (100 = growth as untreated, 0 = no growth, -100 = all killed)
Conditions in all cases: 10 µM unless noted

For `Nc1ccn(C2O[C@H](CO)[C@@H](O)[C@H]2O)c(=O)n1` (stereo not given in full), the growth is 71.8% with NCI-H23 lung; 114% with NCI-H322M lung; 65% in the assay with HOP-62 NSCLC; 59.8% in the assay on NCI-H460 lung; 73.2% with HOP-92 NSCLC; 71.2% with NCI-H522 lung. In addition, the growth was 46.6% in the assay with A549/ATCC NSCLC, 95.2% in the assay on 786-0 renal, 110% with COLO 205 colon and 94.4% in the assay on DU-145 prostate.
Take `COC(=O)/C(=C\c1c(-c2ccccc2)[nH]c2ccccc12)S(C)(=O)=O`: the growth in the assay with NCI-H23 lung was 33.9%; in the assay on NCI-H322M lung, 63.8%; with HOP-62 NSCLC, 38.2%; in the assay on NCI-H460 lung, 12.5%; with HOP-92 NSCLC, 65.4%; in the assay with NCI-H522 lung, 47.1%. Also, the growth with A549/ATCC NSCLC is 38.6%; in the assay on 786-0 renal, 38.1%; in the assay on COLO 205 colon, 24.3%; in the assay on DU-145 prostate it was -5.09% (active).
Turning to `Nc1ccc(C2c3ccccc3Oc3ccccc32)cc1`, the growth in the assay with NCI-H23 lung was 99.1%; with NCI-H322M lung it was 99.8%; in the assay on HOP-62 NSCLC, 91.8%; in the assay on NCI-H460 lung it was 108%; with HOP-92 NSCLC, 93.4%; with NCI-H522 lung it was 89.4%. For the same compound, the growth in the assay with A549/ATCC NSCLC was 97.7%; in the assay on 786-0 renal, 105%; with COLO 205 colon it was 105%; in the assay with DU-145 prostate it was 106%.
Consider `COc1ccccc1CNC(=O)C1c2ccccc2C(=O)N(CC(C)C)C1c1cccs1` (stereo not given), for which the growth in the assay on NCI-H23 lung was 76.6%; with NCI-H322M lung it was 69.8%; in the assay on HOP-62 NSCLC, 62.6%; with NCI-H460 lung it was 55.6%; with HOP-92 NSCLC, 76%; in the assay with NCI-H522 lung, 41%. The growth is 60.7% with A549/ATCC NSCLC, 75.1% in the assay with 786-0 renal, 46.1% with COLO 205 colon and 71.2% in the assay on DU-145 prostate.
Turning to `O=C(Nc1ccc(N2CCNCC2)cn1)c1[nH]ncc1Nc1ncnc2sccc12`, the growth with NCI-H23 lung is 18.4%; with NCI-H322M lung it was 59.1%; with HOP-62 NSCLC, 73%; in the assay with NCI-H460 lung, 43.1%; in the assay with HOP-92 NSCLC, 52.5%; with NCI-H522 lung it was -3.84% (active). Also, the growth with A549/ATCC NSCLC is 4.12% (active); in the assay on 786-0 renal it was -43.6% (active); in the assay on COLO 205 colon it was 29%; with DU-145 prostate, 41.9%.
As for `CC[C@]1(O)C[C@@H]2CN(CCc3c([nH]c4ccccc34)[C@@](C(=O)OC)(c3cc4c(cc3OC)N(C)[C@H]3[C@@](O)(C(=O)OC)[C@H](OC(=O)CCCBr)[C@]5(CC)C=CCN6CC[C@]43[C@@H]65)C2)C1`, the growth in the assay on NCI-H23 lung was 33.1%; in the assay on NCI-H322M lung, 38.7%; in the assay on HOP-62 NSCLC, 29.2%; in the assay on NCI-H460 lung, 5.85% (active); in the assay on HOP-92 NSCLC, -0.264% (active); in the assay with NCI-H522 lung it was -27% (active). In addition, the growth with A549/ATCC NSCLC was 15.2%; in the assay on 786-0 renal it was 10.4%; with COLO 205 colon it was -53.2% (active); in the assay on DU-145 prostate it was 5.82% (active).
On to `COc1cc(-c2c3c(c(Br)n2Cc2ccccc2)-c2nc(N)sc2CC3)cc(OC)c1OC`, for which the growth with NCI-H23 lung is 98.2%; with NCI-H322M lung, 77.7%; with HOP-62 NSCLC it was 88.5%; with NCI-H460 lung, 94%; in the assay with HOP-92 NSCLC, 76.4%; in the assay with NCI-H522 lung, 38.4%. The growth in the assay with A549/ATCC NSCLC is 82.9%; in the assay on 786-0 renal, 86%; with COLO 205 colon it was 108%; in the assay with DU-145 prostate it was 108%.
As to `Cn1cc([C@@H]2Nc3ccc4[nH]ncc4c3[C@H]3[C@H]4CCC(C4)[C@H]32)c(C(F)(F)F)n1`, the growth in the assay with NCI-H23 lung was 90.6%; in the assay on NCI-H322M lung, 89.5%; with HOP-62 NSCLC, 53%; in the assay with NCI-H460 lung, 27.9%; in the assay with HOP-92 NSCLC it was 64.1%; in the assay with NCI-H522 lung, 2.48% (active). Also, the growth was 41.1% with A549/ATCC NSCLC, 59.1% in the assay on 786-0 renal, 52.7% in the assay with COLO 205 colon and 72.9% in the assay with DU-145 prostate.
Regarding `COc1ccc(OC)c(NC(=O)/C(C#N)=C/c2ccco2)c1`, the growth with NCI-H23 lung is 96.6%; in the assay with NCI-H322M lung it was 99.8%; in the assay on HOP-62 NSCLC, 90.8%; in the assay on NCI-H460 lung it was 107%; in the assay on HOP-92 NSCLC it was 51.1%; in the assay on NCI-H522 lung, 45.5%. Besides, the growth is 93.8% in the assay with A549/ATCC NSCLC, 100% in the assay with 786-0 renal, 92.8% with COLO 205 colon and 116% in the assay with DU-145 prostate.
In the case of `O=C(Nc1ccc(Cl)cc1)c1cc2ccccc2cc1OP(=O)(O)O`, the growth in the assay with NCI-H23 lung was -0.361% (active); in the assay with NCI-H322M lung, 22.7%; in the assay with HOP-62 NSCLC, 32.3%; in the assay with NCI-H460 lung, 14.2%; with HOP-92 NSCLC, -24% (active); with NCI-H522 lung, 3.47% (active). In addition, the growth in the assay on A549/ATCC NSCLC is 16.4%; in the assay with 786-0 renal it was 20.6%; in the assay on COLO 205 colon it was 98.9%; in the assay on DU-145 prostate, 24.9%.
Regarding `Nc1nc(-c2cnccn2)nn1-c1nc2ccccc2s1`, the growth was 95.2% in the assay on NCI-H23 lung; 103% in the assay with NCI-H322M lung; 95.4% in the assay with HOP-62 NSCLC; 104% in the assay on NCI-H460 lung; 106% in the assay with HOP-92 NSCLC; 88.4% in the assay on NCI-H522 lung. The growth in the assay on A549/ATCC NSCLC was 92.7%; with 786-0 renal, 102%; with COLO 205 colon, 111%; with DU-145 prostate it was 106%.
`COc1cc2cc3c(=O)n4c(cc5cc(OC)ncc54)c(=O)n3c2cn1`: the growth in the assay with NCI-H23 lung was 101%; in the assay with NCI-H322M lung, 97.4%; with HOP-62 NSCLC, 95.3%; in the assay on NCI-H460 lung it was 107%; in the assay with HOP-92 NSCLC, 114%; in the assay with NCI-H522 lung, 99.2%. The growth was 102% with A549/ATCC NSCLC, 99.1% in the assay on 786-0 renal, 114% with COLO 205 colon and 106% in the assay with DU-145 prostate.
Regarding `COc1cccc(C(=O)Cn2cc(/C=C(\C#N)S(=O)(=O)c3ccccc3)c3ccccc32)c1`, the growth is 90.4% in the assay with NCI-H23 lung; 96.7% in the assay with NCI-H322M lung; 83.1% in the assay on HOP-62 NSCLC; 57.5% with NCI-H460 lung; 68.8% with HOP-92 NSCLC; 88% in the assay with NCI-H522 lung. The growth is 93.1% with A549/ATCC NSCLC, 99.3% with 786-0 renal, 90.7% in the assay with COLO 205 colon and 105% in the assay on DU-145 prostate.

For the origin of these results see PubChem BioAssay (NCI).
